# According to PubChem BioAssay (NCI):
# “And” between values parts separate entries of the source, which are not always exact repeats. Equal values may be shown once. About 79,000 compounds went through this panel and 15% of them were active in at least one assay; those are over-represented in the sample as a whole. A structure can be active in one record and inactive in another. The source made the active and inactive calls. Cut-off read from the data, not from the text of the source: active = growth inhibition above about 70%; inactive = the rest.
# Key:
# [1] = NCI Yeast Anticancer Drug Screen. Data for the wt1 strain (AID 149);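 note: 0% = growth of vehicle-treated wt1 cultures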; conditions: S. cerevisiae wt1 strain (SPY 50644) growth inhibition, stronger effect = higher value
# Procedure, shortened: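 Vehicle-normalised growth inhibition; strain wt1; compound exposure.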
# [2] = NCI Yeast Anticancer Drug Screen. Data for the rad50EPP+ strain (AID 151);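 note: 0% = growth of vehicle-treated control cultures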; conditions: S. cerevisiae rad50 mutant strain, stronger effect = higher value
# Procedure, shortened: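 Growth inhibition read against vehicle controls in rad50EPP+ yeast, a strain altered in DNA damage repair, after compound exposure.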
# [3] = NCI Yeast Anticancer Drug Screen. Data for the mgt1 strain (AID 153); conditions: S. cerevisiae mgt1 mutant growth inhibition, stronger effect = higher value
# Procedure, shortened: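 mgt1 yeast grown with test compound; read-out is growth inhibition versus vehicle-treated cultures.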
# [4] = NCI Yeast Anticancer Drug Screen. Data for the rad50 strain (AID 155);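 note: 0% = growth of vehicle-only cultures of the same strain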; conditions: S. cerevisiae rad50 strain growth inhibition, stronger effect = higher value
# Procedure, shortened: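 A DNA repair-deficient yeast mutant serves as the test organism; compound-induced growth inhibition is calculated against vehicle-treated cells.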
# [5] = NCI Yeast Anticancer Drug Screen. Data for the mec2-1 strain (AID 157); conditions: S. cerevisiae mec2-1 strain, stronger effect = higher value
# Procedure, shortened: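 Yeast mec2-1 mutant treated with compound. Readout: growth inhibition vs vehicle controls.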
# [6] = NCI Yeast Anticancer Drug Screen. Data for the rad14 strain (AID 159);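 note: 0% = growth of vehicle-treated control cultures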; conditions: S. cerevisiae rad14 strain growth inhibition, stronger effect = higher value
# Procedure, shortened: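 Vehicle-treated cultures served as the baseline for growth inhibition of a DNA repair-mutant yeast strain exposed to each compound.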
# [7] = NCI Yeast Anticancer Drug Screen. Data for the sgs1 mgt1 strain (AID 161);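 note: 0% = growth of cultures given vehicle only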; conditions: S. cerevisiae sgs1 mgt1 strain, stronger effect = higher value
# Procedure, shortened: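 Read-out: growth inhibition vs vehicle controls. Cells: mutant yeast strain deficient in DNA damage repair.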
# [8] = NCI Yeast Anticancer Drug Screen. Data for the CLN2oe strain (AID 163);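 note: 0% = growth of vehicle-only control cultures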; conditions: S. cerevisiae CLN2oe strain, stronger effect = higher value
# Procedure, shortened: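 Read-out: yeast growth inhibition, expressed relative to vehicle-only controls. The strain bears an engineered cell-cycle alteration.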
# [9] = NCI Yeast Anticancer Drug Screen. Data for the cln2 rad14 strain (AID 165);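 note: 0% = growth equal to vehicle treated cultures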; conditions: S. cerevisiae cln2 rad14 strain, stronger effect = higher value
# Procedure, shortened: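 cln2 rad14 yeast strain; compound exposure; growth inhibition read vs vehicle controls.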
# [10] = NCI Yeast Anticancer Drug Screen. Data for the bub3 strain (AID 167); conditions: S. cerevisiae bub3 mutant strain, stronger effect = higher value
# Procedure, shortened: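 Inhibition values come from growth of compound-treated mutant yeast normalised to vehicle-treated controls.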
# [11] = NCI Yeast Anticancer Drug Screen. Data for the wt2 strain (AID 169);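 note: 0% = growth of vehicle-treated yeast cultures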; conditions: S. cerevisiae wt2 strain growth inhibition, stronger effect = higher value
# Procedure, shortened: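 Read-out: growth inhibition versus vehicle-treated control cultures after compound exposure of the yeast strain.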
# [12] = NCI Yeast Anticancer Drug Screen. Data for the sgs1 strain (AID 173);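 note: 0% = growth of vehicle-only control cultures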; conditions: S. cerevisiae sgs1 mutant, stronger effect = higher value
# Procedure, shortened: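 Read-out: yeast growth inhibition relative to vehicle controls, following compound exposure of a strain with a defined DNA repair/cell cycle alteration.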
# [13] = NCI Yeast Anticancer Drug Screen. Data for the mlh1 rad18 strain (AID 175); conditions: S. cerevisiae mlh1 rad18 strain growth inhibition, stronger effect = higher value
# Procedure, shortened: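 Yeast w/ defined DNA-repair lesions; compound exposure; growth vs vehicle controls → % inhibition.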
# [14] = NCI Yeast Anticancer Drug Screen. Data for the rad18 strain (AID 177); conditions: S. cerevisiae rad18 mutant growth inhibition, stronger effect = higher value
# Procedure, shortened: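 Readout: growth inhibition vs vehicle controls. Cells: genetically altered yeast strain, DNA repair defect.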
# [15] = NCI Yeast Anticancer Drug Screen. Data for the mlh1 strain (AID 171);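 note: 0% = growth of vehicle-treated control cultures of the same strain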; conditions: S. cerevisiae mlh1 strain growth inhibition, stronger effect = higher value
# Procedure, shortened: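 Read-out: growth inhibition versus vehicle controls. Strain: engineered yeast with a defined DNA repair or cell cycle defect, compound-treated.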
# [16] = at 5.0 µM (retest, dose inferred, filed as 0.5)
# [17] = at 50.0 µM (retest, dose inferred, filed as 5.0)
structure (smiles),measurement,setting,value
CCN(CCCl)c1cc(CN(C)C)cc(NC(=O)c2ccc(C(=O)Nc3cc(CN(C)C)cc(N(CC)CCCl)c3)cc2)c1,growth inhibition,[1]; at 1.2 µM,9% (inactive)
same,growth inhibition,[1]; at 3.7 µM,20% (inactive)
same,growth inhibition,[1]; at 11.0 µM,9% (inactive)
same,growth inhibition,[1]; at 33.0 µM,8% (inactive)
same,growth inhibition,[1]; at 100.0 µM,40% (inactive)
same,growth inhibition,[2]; at 1.2 µM,17% (inactive)
same,growth inhibition,[2]; at 3.7 µM,32% (inactive)
same,growth inhibition,[2]; at 11.0 µM,9% (inactive)
same,growth inhibition,[2]; at 33.0 µM,19% (inactive)
same,growth inhibition,[2]; at 100.0 µM,35% (inactive)
same,growth inhibition,[3]; at 1.2 µM,5% (inactive)
same,growth inhibition,[3]; at 3.7 µM,3% (inactive)
same,growth inhibition,[3]; at 11.0 µM,-6% (inactive)
same,growth inhibition,[3]; at 33.0 µM,10% (inactive)
same,growth inhibition,[3]; at 100.0 µM,89% (active)
same,growth inhibition,[4]; at 1.2 µM,3% (inactive)
same,growth inhibition,[4]; at 3.7 µM,11% (inactive)
same,growth inhibition,[4]; [16],36% (inactive)
same,growth inhibition,[4]; at 11.0 µM,4% (inactive)
same,growth inhibition,[4]; at 33.0 µM,58% (inactive)
same,growth inhibition,[4]; [17],93% (active)
same,growth inhibition,[4]; at 50.0 µM,73.5% (active)
same,growth inhibition,[4]; at 100.0 µM,96% (active)
same,growth inhibition,[5]; at 1.2 µM,-8% (inactive)
same,growth inhibition,[5]; at 3.7 µM,1% (inactive)
same,growth inhibition,[5]; [16],26% (inactive)
same,growth inhibition,[5]; at 11.0 µM,-9% (inactive)
same,growth inhibition,[5]; at 33.0 µM,8% (inactive)
same,growth inhibition,[5]; [17],95% (active)
same,growth inhibition,[5]; at 50.0 µM,37.5% (inactive)
same,growth inhibition,[5]; at 100.0 µM,90% (active)
same,growth inhibition,[6]; at 1.2 µM,-11% (inactive)
same,growth inhibition,[6]; at 3.7 µM,-13% (inactive)
same,growth inhibition,[6]; at 11.0 µM,-6% (inactive)
same,growth inhibition,[6]; at 33.0 µM,56% (inactive)
same,growth inhibition,[6]; at 100.0 µM,96% (active)
same,growth inhibition,[7]; [16],39% (inactive)
same,growth inhibition,[7]; [17],97% (active)
same,growth inhibition,[7]; at 50.0 µM,65.2% (inactive)
same,growth inhibition,[8]; at 1.2 µM,15% (inactive)
same,growth inhibition,[8]; at 3.7 µM,14% (inactive)
same,growth inhibition,[8]; at 11.0 µM,17% (inactive)
same,growth inhibition,[8]; at 33.0 µM,27% (inactive)
same,growth inhibition,[8]; at 100.0 µM,47% (inactive)
same,growth inhibition,[9]; [16],6% (inactive)
same,growth inhibition,[9]; [17],58% (inactive)
same,growth inhibition,[9]; at 50.0 µM,35% (inactive)
same,growth inhibition,[10]; at 1.2 µM,-30% (inactive)
same,growth inhibition,[10]; at 3.7 µM,-28% (inactive)
same,growth inhibition,[10]; [16],32% (inactive)
same,growth inhibition,[10]; at 11.0 µM,-14% (inactive)
same,growth inhibition,[10]; at 33.0 µM,-22% (inactive)
same,growth inhibition,[10]; [17],97% (active)
same,growth inhibition,[10]; at 50.0 µM,-8.9% (inactive)
same,growth inhibition,[10]; at 100.0 µM,75% (active)
same,growth inhibition,[11]; at 1.2 µM,-12% (inactive)
same,growth inhibition,[11]; at 3.7 µM,-19% (inactive)
same,growth inhibition,[11]; at 11.0 µM,-16% (inactive)
same,growth inhibition,[11]; at 33.0 µM,3% (inactive)
same,growth inhibition,[11]; at 100.0 µM,89% (active)
same,growth inhibition,[12]; at 1.2 µM,5% (inactive)
same,growth inhibition,[12]; at 3.7 µM,3% (inactive)
same,growth inhibition,[12]; at 11.0 µM,7% (inactive)
same,growth inhibition,[12]; at 33.0 µM,65% (inactive)
same,growth inhibition,[12]; at 100.0 µM,94% (active)
same,growth inhibition,[13]; [16],71% (active)
same,growth inhibition,[13]; [17],98% (active)
same,growth inhibition,[13]; at 50.0 µM,91.7% (active)
same,growth inhibition,[14]; at 1.2 µM,3% (inactive)
same,growth inhibition,[14]; at 3.7 µM,57% (inactive)
same,growth inhibition,[14]; at 11.0 µM,85% (active)
same,growth inhibition,[14]; at 33.0 µM,90% (active)
same,growth inhibition,[14]; at 100.0 µM,97% (active)
COc1ccc(OC)c(/C=C/[N+](=O)[O-])c1,growth inhibition,[1]; at 1.2 µM,-6% (inactive)
same,growth inhibition,[1]; at 3.7 µM,-7% (inactive)
same,growth inhibition,[1]; at 11.0 µM,-9% (inactive)
same,growth inhibition,[1]; at 33.0 µM,7% (inactive)
same,growth inhibition,[1]; at 100.0 µM,71% (active)
same,growth inhibition,[2]; at 1.2 µM,29% (inactive)
same,growth inhibition,[2]; at 3.7 µM,59% (inactive)
same,growth inhibition,[2]; at 11.0 µM,74% (active)
same,growth inhibition,[2]; at 33.0 µM,86% (active)
same,growth inhibition,[2]; at 100.0 µM,99% (active)
same,growth inhibition,[3]; at 1.2 µM,0% (inactive)
same,growth inhibition,[3]; at 3.7 µM,-2% (inactive)
same,growth inhibition,[3]; at 11.0 µM,2% (inactive)
same,growth inhibition,[3]; at 33.0 µM,23% (inactive)
same,growth inhibition,[3]; at 100.0 µM,100% (active)
same,growth inhibition,[4]; at 1.2 µM,11% (inactive)
same,growth inhibition,[4]; at 3.7 µM,21% (inactive)
same,growth inhibition,[4]; [16],-83% (inactive) and 19% (inactive)
same,growth inhibition,[4]; at 11.0 µM,48% (inactive)
same,growth inhibition,[4]; at 33.0 µM,86% (active)
same,growth inhibition,[4]; [17],86% (active) and 95% (active)
same,growth inhibition,[4]; at 50.0 µM,99.4% (active)
same,growth inhibition,[4]; at 100.0 µM,99% (active)
same,growth inhibition,[5]; at 1.2 µM,1% (inactive)
same,growth inhibition,[5]; at 3.7 µM,2% (inactive)
same,growth inhibition,[5]; [16],-46% (inactive) and 9% (inactive)
same,growth inhibition,[5]; at 11.0 µM,7% (inactive)
same,growth inhibition,[5]; at 33.0 µM,30% (inactive)
same,growth inhibition,[5]; [17],-38% (inactive) and 97% (active)
same,growth inhibition,[5]; at 50.0 µM,99.7% (active) and 98.8% (active)
same,growth inhibition,[5]; at 100.0 µM,99% (active)
same,growth inhibition,[6]; at 1.2 µM,5% (inactive)
same,growth inhibition,[6]; at 3.7 µM,7% (inactive)
same,growth inhibition,[6]; at 11.0 µM,15% (inactive)
same,growth inhibition,[6]; at 33.0 µM,39% (inactive)
same,growth inhibition,[6]; at 100.0 µM,100% (active)
same,growth inhibition,[7]; [16],-53% (inactive) and 12% (inactive)
same,growth inhibition,[7]; [17],1% (inactive) and 64% (inactive)
same,growth inhibition,[7]; at 50.0 µM,91.3% (active) and 99% (active)
same,growth inhibition,[8]; at 1.2 µM,6% (inactive)
same,growth inhibition,[8]; at 3.7 µM,9% (inactive)
same,growth inhibition,[8]; at 11.0 µM,13% (inactive)
same,growth inhibition,[8]; at 33.0 µM,37% (inactive)
same,growth inhibition,[8]; at 100.0 µM,95% (active)
same,growth inhibition,[9]; [16],-60% (inactive) and 2% (inactive)
same,growth inhibition,[9]; [17],-45% (inactive) and 76% (active)
same,growth inhibition,[9]; at 50.0 µM,98.8% (active) and 98.4% (active)
same,growth inhibition,[10]; at 1.2 µM,0% (inactive)
same,growth inhibition,[10]; at 3.7 µM,6% (inactive)
same,growth inhibition,[10]; [16],-57% (inactive) and 35% (inactive)
same,growth inhibition,[10]; at 11.0 µM,13% (inactive)
same,growth inhibition,[10]; at 33.0 µM,25% (inactive)
same,growth inhibition,[10]; [17],-33% (inactive) and 79% (active)
same,growth inhibition,[10]; at 50.0 µM,99% (active)
same,growth inhibition,[10]; at 100.0 µM,99% (active)
same,growth inhibition,[11]; at 1.2 µM,0% (inactive)
same,growth inhibition,[11]; at 3.7 µM,-1% (inactive)
same,growth inhibition,[11]; at 11.0 µM,-2% (inactive)
same,growth inhibition,[11]; at 33.0 µM,15% (inactive)
same,growth inhibition,[11]; at 100.0 µM,85% (active)
same,growth inhibition,[15]; at 1.2 µM,10% (inactive)
same,growth inhibition,[15]; at 3.7 µM,-2% (inactive)
same,growth inhibition,[15]; at 11.0 µM,8% (inactive)
same,growth inhibition,[15]; at 33.0 µM,28% (inactive)
same,growth inhibition,[15]; at 100.0 µM,98% (active)
same,growth inhibition,[12]; at 1.2 µM,-1% (inactive)
same,growth inhibition,[12]; at 3.7 µM,18% (inactive)
same,growth inhibition,[12]; at 11.0 µM,29% (inactive)
same,growth inhibition,[12]; at 33.0 µM,54% (inactive)
same,growth inhibition,[12]; at 100.0 µM,100% (active)
same,growth inhibition,[13]; [16],-114% (inactive) and 37% (inactive)
same,growth inhibition,[13]; [17],-53% (inactive) and 95% (active)
same,growth inhibition,[13]; at 50.0 µM,97.9% (active) and 99.5% (active)
same,growth inhibition,[14]; at 1.2 µM,5% (inactive)
same,growth inhibition,[14]; at 3.7 µM,13% (inactive)
same,growth inhibition,[14]; at 11.0 µM,20% (inactive)
same,growth inhibition,[14]; at 33.0 µM,49% (inactive)
same,growth inhibition,[14]; at 100.0 µM,96% (active)
